Screens (PubChem)
MARV entry inh – inhibitors of Marburg virus binding or cell entry | Marburg virus pseudotyped entry inhibition, cell reporter | Potency, µM (highest dose often 37.8 µM), without a hit: at the highest dose activity change, negative = inhibition, usual class: inhibitors | 300,000 compounds, 1.8% hits | AID 540276; calls by dose curve; tested in HEK293 cells; also: potency is read from the fitted curve at half-maximal effect; % is scaled to controls: 0 for no effect and ±100 for the full control effect
Shiga toxin inh – inhibitors of Shiga toxin in Vero cells | Vero cells, Shiga toxin protein synthesis inhibition reporter | inhibition, % at 38.7 µM | 290,000 compounds, 9.2% hits; in the data active = inhibition mostly above about 28%, no sharp cut-off; inactive = mostly below about 43%; also: 0% is about no effect
LASV entry inh – blocks Lassa virus binding to or entry into cells | Lassa virus pseudotype entry inhibition, cell reporter | Potency, µM (top dose mostly 37.9 µM), without a hit: at the top dose activity change, negative = inhibition, actives largely listed as inhibitors | 300,000 compounds, 1.2% hits | AID 540256; calls by dose curve; tested in HEK293 cells; also: potency is read from the fitted curve at half-maximal effect; % is scaled to controls: 0 for no effect and ±100 for the full control effect; nearly all actives have a fitted effect of over 50% in size
Cycloheximide cs – counter-screen hit for Shiga toxin inhibitors, cycloheximide; max response, %; 300,000 compounds, 12% hits; AID 2314; cell reporter, cycloheximide protein synthesis inhibition counterscreen; in the data active = max response mostly above about 13%, no sharp cut-off; inactive = mostly below about 14%; also: read at 38.3 µM for the half of the compounds with a filed dose; 0% is about no effect
* marks the source's active call; other numbers are inactive results; [ ] = dose if it differs, or a comment. Most compounds without a hit are left out; they make up all but 12% or so of the library.

Results for CC1CN(S(=O)(=O)c2cc(C(=O)NC(C)c3cccnc3)ccc2Cl)CC(C)O1 (stereo not given) ?
MARV entry inh: -21%; LASV entry inh: 3%

What do the screens show for `Cc1nc(N2CCN(C(=O)c3ccco3)CC2)c2c3c(sc2n1)CCC3`?
MARV entry inh: 10µM*; Shiga toxin inh: -11; LASV entry inh: inconclusive; Cycloheximide cs: -3

What do the screens show for `CCc1c(C(=O)Nc2ccc(OC)cc2)[nH]c(C)c1C(C)=O`?
MARV entry inh: -9%; Shiga toxin inh: 29*; LASV entry inh: 34%; Cycloheximide cs: 21*

How did C=CCOc1ccc([C@H]2/C(=C(/O)c3ccc(F)cc3)C(=O)C(=O)N2CCCN(C)C)cc1 do in these assays?
MARV entry inh: 21%

What do the screens show for `CC(=O)Nc1ccc(NC(=O)c2ccc(CSc3ccccc3)o2)cc1`?
MARV entry inh: 27%[46.1 µM]; Shiga toxin inh: 13; LASV entry inh: 18%; Cycloheximide cs: 4

How did CCC1=NN2C(=N)/C(=C\c3ccc(OCc4cc(=O)n5nc(CC)sc5n4)c(OC)c3)C(=O)N=C2S1 do in these assays?
Shiga toxin inh: -9; Cycloheximide cs: 7

What do the screens show for `Cc1cc(Cl)c2oc(C(=O)NCC(C)(C)N3CCOCC3)c(C)c2c1`?
MARV entry inh: 13%[46.1 µM]; Shiga toxin inh: 37; LASV entry inh: inconclusive; Cycloheximide cs: 18*

Results for CCc1ccc(C(=O)CSc2ncn[nH]2)cc1 ?
MARV entry inh: 0%; Shiga toxin inh: 76*; LASV entry inh: 15%; Cycloheximide cs: 30*

Results for COCCCNc1oc(-c2ccc(COc3ccc(Cl)cc3)o2)nc1C#N ?
MARV entry inh: inconclusive; LASV entry inh: -9%[46.1 µM]

How did CN(Cc1ccco1)C(=O)c1c[nH]c2ccc(S(=O)(=O)Nc3ccc4c(c3)OCCO4)cc2c1=O do in these assays?
MARV entry inh: -8%; Shiga toxin inh: -19; LASV entry inh: inconclusive; Cycloheximide cs: 18*

What do the screens show for `Cc1c(C(=O)Nc2ccncc2)sc2nc(-c3ccccc3)cn12`?
Shiga toxin inh: 22; Cycloheximide cs: 18*

How did CCC(=O)n1nc(-c2ccc(Cl)cc2)nc1SC do in these assays?
MARV entry inh: 13%[46.1 µM]; Shiga toxin inh: 68*; LASV entry inh: 0%; Cycloheximide cs: 32*

How did CCOc1ccc(NC(=O)N(Cc2c[nH]c3ccccc23)C2CCCCCC2)cc1 do in these assays?
MARV entry inh: inconclusive; LASV entry inh: -5%[46.1 µM]

Results for Cc1nc(Nc2ccccc2C(F)(F)F)sc1C(=O)N(C)C ?
MARV entry inh: inconclusive; Shiga toxin inh: 45*; LASV entry inh: -22%[46.1 µM]; Cycloheximide cs: 26*

What do the screens show for `Cc1cc(C(=O)Nc2cccc3ccccc23)c(C)o1`?
MARV entry inh: -1%[46.1 µM]; Shiga toxin inh: 30; LASV entry inh: 7%[46.1 µM]; Cycloheximide cs: 25*

How did CCOc1ccc(CCn2c(-c3ccco3)nc3ccccc3c2=O)cc1OCC do in these assays?
MARV entry inh: 2.3µM*; Shiga toxin inh: -19; LASV entry inh: 6.5µM*; Cycloheximide cs: 1

How did O=C(CCN1CCc2ccccc2C1)c1ccc2c(c1)OCCO2 do in these assays?
MARV entry inh: -12%; Shiga toxin inh: 95*; LASV entry inh: inconclusive; Cycloheximide cs: 51*

Results for COc1cc2c(cc1OC)[C@@]1(c3ccccc3)CCCC[C@H]1[C@@H]2NC(=O)C(F)(F)F ?
MARV entry inh: -2%[14.2 µM]

Results for O=[N+]([O-])c1ccc(/C=N/Nc2ncccc2[N+](=O)[O-])s1 ?
MARV entry inh: 17%[46.1 µM]; LASV entry inh: 9%

What do the screens show for `Cc1ccc(-n2nc(CO)c(C(=O)NC(C)c3ccccc3)n2)cc1C` (stereo not given)?
MARV entry inh: -4%[46.1 µM]; LASV entry inh: inconclusive

What do the screens show for `CCN(CC)S(=O)(=O)c1ccc(Cl)c(C(=O)Oc2cccc(-c3cnc4ccccc4n3)c2)c1`?
MARV entry inh: inconclusive; Shiga toxin inh: 81*; LASV entry inh: inconclusive; Cycloheximide cs: 31*

How did CN(C)C(=O)c1ccc(-c2cc(C(F)(F)F)nn2C)s1 do in these assays?
MARV entry inh: inconclusive; Shiga toxin inh: 53*; LASV entry inh: 17%; Cycloheximide cs: 39*

What do the screens show for `Brc1ccc(-c2nc(-c3cccnc3)no2)o1`?
MARV entry inh: -27%; Shiga toxin inh: 111*; LASV entry inh: 2%; Cycloheximide cs: 69*

How did COc1ccc(S(=O)(=O)Cc2ccc(C(=O)N3CCN(c4cc(C)ccc4C)CC3)o2)cc1 do in these assays?
MARV entry inh: 5%[46.1 µM]; Shiga toxin inh: -5; LASV entry inh: -9%[46.1 µM]; Cycloheximide cs: 14*

How did Cc1ccc2c(c1)sc(=NC(=O)c1cccs1)n2C do in these assays?
Shiga toxin inh: 0; Cycloheximide cs: -1

Results for Cc1ccc2c(c1)-c1c(ssc1=S)C(C)(C)N2C(=O)CSc1nncn1C ?
MARV entry inh: inconclusive; Shiga toxin inh: -20; LASV entry inh: inconclusive; Cycloheximide cs: -2

What do the screens show for `CC1=NN(c2ccc(C)c(C)c2)C(=O)/C1=C\C=C\c1ccc([N+](=O)[O-])o1`?
MARV entry inh: 3.5µM*; Shiga toxin inh: 88*; LASV entry inh: 7.1µM*; Cycloheximide cs: 44*

What do the screens show for `COc1ccc(S(=O)(=O)N2CCCCC2)cc1NC(=O)c1ccco1`?
MARV entry inh: 19%; Shiga toxin inh: -5; LASV entry inh: 1%; Cycloheximide cs: 1

What do the screens show for `CN(C)C1CCc2[nH]c3ccc(NC(=O)c4ccc(F)cc4)cc3c2C1` (stereo not given)?
Shiga toxin inh: -1; Cycloheximide cs: -4

Results for COc1ccccc1Nc1nc(N)nc(-c2oc3ccccc3c2C)n1 ?
MARV entry inh: inconclusive; Shiga toxin inh: 36; LASV entry inh: 19%; Cycloheximide cs: 0

What do the screens show for `COC(=O)N[C@@H](/C=C/c1ccccc1)/C(C(=O)OC)=C(\C)NCc1ccccc1`?
MARV entry inh: -22%[14.2 µM]

What do the screens show for `O=C(Nc1ccc(-c2nc3ccccc3c(=O)o2)cc1)c1ccco1`?
MARV entry inh: 2%; Shiga toxin inh: -5; LASV entry inh: 9%; Cycloheximide cs: -4

Results for COc1cc(/C=N/NC(=S)NCCN2CCOCC2)cc(OC)c1O ?
MARV entry inh: inconclusive; Shiga toxin inh: 77*; LASV entry inh: inconclusive; Cycloheximide cs: 19*

Results for Cc1cccc(N2CCN(C(=O)c3c(-c4ccccc4)noc3C)CC2)c1C ?
MARV entry inh: 2.5µM*; Shiga toxin inh: -27; LASV entry inh: inconclusive; Cycloheximide cs: 1

How did O=C1CCC(=O)N1CCc1c[nH]c2ccccc12 do in these assays?
MARV entry inh: -4%; Shiga toxin inh: -5; LASV entry inh: 6%; Cycloheximide cs: -4

What do the screens show for `COCCCn1cc(C(=O)c2cc(Br)ccc2O)cc(C#N)c1=O`?
MARV entry inh: 1.6µM*; Shiga toxin inh: -7; LASV entry inh: inconclusive; Cycloheximide cs: 2

What do the screens show for `CN(C)c1ccc(N=C/C=C2/N(C)c3ccccc3C2(C)C)cc1`?
MARV entry inh: inconclusive; Shiga toxin inh: 78*; LASV entry inh: inconclusive; Cycloheximide cs: 62*

Results for CCOCCCNc1nc(C)nc2c1nnn2Cc1c(F)cccc1Cl ?
MARV entry inh: inconclusive; Shiga toxin inh: -9; LASV entry inh: -29%[46.1 µM]; Cycloheximide cs: 0

What do the screens show for `C/C(=N\Nc1ccccn1)c1cccs1`?
MARV entry inh: -12%[46.1 µM]; Shiga toxin inh: 93*; Cycloheximide cs: 46*
